# Measured values taken from publication PMC11006913.
# Residue numbers refer to the chain shown, from its start.
# Key:
# Assay in all cases: PBM; 200 nM protein, PBS
# Conditions in all cases: dsDNA, one strand shown
# NKX3-2 [1] = biological target: NKX3-2 (Homo sapiens, UniProt P78367 192-278, P234S)
# NKX3-2 [2] = biological target: NKX3-2 (Homo sapiens, UniProt P78367 192-278)
# NKX2-5 [3] = biological target: NKX2-5 (Homo sapiens, UniProt P52952 125-210, R139K)
# NKX2-5 [4] = biological target: NKX2-5 (Homo sapiens, UniProt P52952 125-210)
# HOXD13 [5] = biological target: HOXD13 (Homo sapiens, UniProt P35453 263-343, T313R)
# HOXD13 [6] = biological target: HOXD13 (Homo sapiens, UniProt P35453 263-343)
# HOXD13 [7] = biological target: HOXD13 (Homo sapiens, UniProt P35453 263-343, T313A)
# CRX = CRX (Homo sapiens, UniProt O43186 26-111, R41L)
# SIX6 [8] = biological target: T1, SIX6 (Homo sapiens, UniProt O95475 114-200, L167I)
# T1 sequence: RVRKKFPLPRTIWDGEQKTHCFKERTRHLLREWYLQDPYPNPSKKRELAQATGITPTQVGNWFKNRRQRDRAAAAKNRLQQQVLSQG
# SIX6 [9] = biological target: T2, SIX6 (Homo sapiens, UniProt O95475 114-200, L143V)
# T2 sequence: T1 sequence with L30V, I54L
# SIX6 [10] = biological target: T3, SIX6 (Homo sapiens, UniProt O95475 114-200, H141N)
# T3 sequence: T1 sequence with H28N, I54L
# SIX6 [11] = biological target: T4, SIX6 (Homo sapiens, UniProt O95475 114-200, L167M)
# T4 sequence: T1 sequence with I54M
# SIX6 [12] = biological target: T5, SIX6 (Homo sapiens, UniProt O95475 114-200, L143M)
# T5 sequence: T1 sequence with L30M, I54L
# SIX6 [13] = biological target: T6, SIX6 (Homo sapiens, UniProt O95475 114-200, L143I)
# T6 sequence: T1 sequence with L30I, I54L
# SIX6 [14] = biological target: T7, SIX6 (Homo sapiens, UniProt O95475 114-200, T165G)
# T7 sequence: T1 sequence with T52G, I54L
# SIX6 [15] = biological target: T8, SIX6 (Homo sapiens, UniProt O95475 114-200, T139Q)
# T8 sequence: T1 sequence with T26Q, I54L
# SIX6 [16] = biological target: T9, SIX6 (Homo sapiens, UniProt O95475 114-200, T165A)
# T9 sequence: T1 sequence with T52A, I54L
# SIX6 [17] = biological target: T10, SIX6 (Homo sapiens, UniProt O95475 114-200, L167V)
# T10 sequence: T1 sequence with I54V
# SIX6 [18] = biological target: T11, SIX6 (Homo sapiens, UniProt O95475 114-200)
# T11 sequence: T1 sequence with I54L
# SIX6 [19] = biological target: T12, SIX6 (Homo sapiens, UniProt O95475 114-200, T165I)
# T12 sequence: T1 sequence with T52I, I54L
# CRX, sequence (O43186 26-111 R41L): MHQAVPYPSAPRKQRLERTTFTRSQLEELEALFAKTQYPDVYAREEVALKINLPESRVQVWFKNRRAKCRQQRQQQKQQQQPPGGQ
# HOXD13 (Homo sapiens, UniProt P35453 263-343, T313R), sequence (P35453 263-343 T313R): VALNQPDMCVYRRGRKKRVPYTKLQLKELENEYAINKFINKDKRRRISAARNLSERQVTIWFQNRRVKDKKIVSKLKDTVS
# NKX3-2 (Homo sapiens, UniProt P78367 192-278), sequence (P78367 192-278): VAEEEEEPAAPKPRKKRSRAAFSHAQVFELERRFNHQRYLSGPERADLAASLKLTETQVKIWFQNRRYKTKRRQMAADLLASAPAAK
# HOXD13 (Homo sapiens, UniProt P35453 263-343, T313A), sequence (P35453 263-343 T313A): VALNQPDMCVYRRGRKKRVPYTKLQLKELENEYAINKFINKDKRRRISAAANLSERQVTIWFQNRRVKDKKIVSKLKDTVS
# HOXD13 (Homo sapiens, UniProt P35453 263-343), sequence (P35453 263-343): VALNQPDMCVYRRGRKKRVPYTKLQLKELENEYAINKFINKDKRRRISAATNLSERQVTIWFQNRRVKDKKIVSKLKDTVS
# NKX3-2 (Homo sapiens, UniProt P78367 192-278, P234S), sequence (P78367 192-278 P234S): as the sequence (P78367 192-278) above, with P43S counted along it
# NKX2-5 (Homo sapiens, UniProt P52952 125-210, R139K), sequence (P52952 125-210 R139K): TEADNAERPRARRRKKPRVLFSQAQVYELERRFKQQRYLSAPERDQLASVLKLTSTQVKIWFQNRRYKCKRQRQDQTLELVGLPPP
# NKX2-5 (Homo sapiens, UniProt P52952 125-210), sequence (P52952 125-210): as the sequence (P52952 125-210 R139K) above, with K15R counted along it
sequence,measurement,setting,value
GCTAATTA,binding signal,NKX3-2 [1],"11.7 upbm affinity estimate (log intensity, higher = more binding, comparable within an allelic series)"
same,binding signal,NKX3-2 [2],"11.7 upbm affinity estimate (log intensity, higher = more binding, comparable within an allelic series)"
ACCGCGGG,binding signal,NKX2-5 [3],"8.49 upbm affinity estimate (log intensity, higher = more binding, comparable within an allelic series)"
same,binding signal,NKX2-5 [4],"8.44 upbm affinity estimate (log intensity, higher = more binding, comparable within an allelic series)"
CAATTAAA,binding signal,HOXD13 [5],"10.7 upbm affinity estimate (log intensity, higher = more binding, comparable within an allelic series)"
same,binding signal,HOXD13 [6],"11.7 upbm affinity estimate (log intensity, higher = more binding, comparable within an allelic series)"
same,binding signal,HOXD13 [7],"11.7 upbm affinity estimate (log intensity, higher = more binding, comparable within an allelic series)"
CTAATTAC,binding signal,NKX3-2 [1],"11.6 upbm affinity estimate (log intensity, higher = more binding, comparable within an allelic series)"
same,binding signal,NKX3-2 [2],"11.7 upbm affinity estimate (log intensity, higher = more binding, comparable within an allelic series)"
ACTAATTG,binding signal,NKX3-2 [1],"11.8 upbm affinity estimate (log intensity, higher = more binding, comparable within an allelic series)"
same,binding signal,NKX3-2 [2],"11.8 upbm affinity estimate (log intensity, higher = more binding, comparable within an allelic series)"
GGCAATTA,binding signal,NKX3-2 [1],"11.8 upbm affinity estimate (log intensity, higher = more binding, comparable within an allelic series)"
same,binding signal,NKX3-2 [2],"11.9 upbm affinity estimate (log intensity, higher = more binding, comparable within an allelic series)"
CAATTAAC,binding signal,HOXD13 [7],"11.6 upbm affinity estimate (log intensity, higher = more binding, comparable within an allelic series)"
CTAATTGA,binding signal,NKX3-2 [1],"11.5 upbm affinity estimate (log intensity, higher = more binding, comparable within an allelic series)"
same,binding signal,NKX3-2 [2],"11.6 upbm affinity estimate (log intensity, higher = more binding, comparable within an allelic series)"
CCAATTAA,binding signal,HOXD13 [5],"10.8 upbm affinity estimate (log intensity, higher = more binding, comparable within an allelic series)"
same,binding signal,HOXD13 [6],"11.9 upbm affinity estimate (log intensity, higher = more binding, comparable within an allelic series)"
same,binding signal,HOXD13 [7],"11.8 upbm affinity estimate (log intensity, higher = more binding, comparable within an allelic series)"
same,binding signal,NKX3-2 [1],"11.7 upbm affinity estimate (log intensity, higher = more binding, comparable within an allelic series)"
same,binding signal,NKX3-2 [2],"11.8 upbm affinity estimate (log intensity, higher = more binding, comparable within an allelic series)"
GGCAGGCC,binding signal,HOXD13 [5],"9.41 upbm affinity estimate (log intensity, higher = more binding, comparable within an allelic series)"
same,binding signal,HOXD13 [6],"9.41 upbm affinity estimate (log intensity, higher = more binding, comparable within an allelic series)"
same,binding signal,HOXD13 [7],"9.35 upbm affinity estimate (log intensity, higher = more binding, comparable within an allelic series)"
AATTAATC,binding signal,CRX,"12.5 upbm affinity estimate (log intensity, higher = more binding, comparable within an allelic series)"
CCAGGTCC,binding signal,SIX6 [8],"9.09 upbm affinity estimate (log intensity, higher = more binding, comparable within an allelic series)"
same,binding signal,SIX6 [9],"8.75 upbm affinity estimate (log intensity, higher = more binding, comparable within an allelic series)"
same,binding signal,SIX6 [10],"8.99 upbm affinity estimate (log intensity, higher = more binding, comparable within an allelic series)"
same,binding signal,SIX6 [11],"8.79 upbm affinity estimate (log intensity, higher = more binding, comparable within an allelic series)"
same,binding signal,SIX6 [12],"9.02 upbm affinity estimate (log intensity, higher = more binding, comparable within an allelic series)"
same,binding signal,SIX6 [13],"8.99 upbm affinity estimate (log intensity, higher = more binding, comparable within an allelic series)"
same,binding signal,SIX6 [14],"9.06 upbm affinity estimate (log intensity, higher = more binding, comparable within an allelic series)"
same,binding signal,SIX6 [15],"9.28 upbm affinity estimate (log intensity, higher = more binding, comparable within an allelic series)"
same,binding signal,HOXD13 [5],"9.45 upbm affinity estimate (log intensity, higher = more binding, comparable within an allelic series)"
same,binding signal,SIX6 [16],"9.07 upbm affinity estimate (log intensity, higher = more binding, comparable within an allelic series)"
same,binding signal,HOXD13 [6],"9.43 upbm affinity estimate (log intensity, higher = more binding, comparable within an allelic series)"
same,binding signal,SIX6 [17],"9 upbm affinity estimate (log intensity, higher = more binding, comparable within an allelic series)"
same,binding signal,SIX6 [18],"9.04 upbm affinity estimate (log intensity, higher = more binding, comparable within an allelic series)"
same,binding signal,SIX6 [19],"9.08 upbm affinity estimate (log intensity, higher = more binding, comparable within an allelic series)"
same,binding signal,HOXD13 [7],"9.65 upbm affinity estimate (log intensity, higher = more binding, comparable within an allelic series)"
ATTAATAG,binding signal,HOXD13 [5],"10.9 upbm affinity estimate (log intensity, higher = more binding, comparable within an allelic series)"
same,binding signal,HOXD13 [6],"11.8 upbm affinity estimate (log intensity, higher = more binding, comparable within an allelic series)"
same,binding signal,HOXD13 [7],"11.8 upbm affinity estimate (log intensity, higher = more binding, comparable within an allelic series)"
CTTGCGGC,binding signal,NKX3-2 [1],"10.7 upbm affinity estimate (log intensity, higher = more binding, comparable within an allelic series)"
same,binding signal,NKX3-2 [2],"10.6 upbm affinity estimate (log intensity, higher = more binding, comparable within an allelic series)"
GAGGGGGC,binding signal,CRX,"8.14 upbm affinity estimate (log intensity, higher = more binding, comparable within an allelic series)"
CCCAGGCG,binding signal,NKX3-2 [1],"10.6 upbm affinity estimate (log intensity, higher = more binding, comparable within an allelic series)"
same,binding signal,NKX3-2 [2],"10.6 upbm affinity estimate (log intensity, higher = more binding, comparable within an allelic series)"
GGAGCGCA,binding signal,SIX6 [8],"8.88 upbm affinity estimate (log intensity, higher = more binding, comparable within an allelic series)"
same,binding signal,SIX6 [9],"8.9 upbm affinity estimate (log intensity, higher = more binding, comparable within an allelic series)"
same,binding signal,SIX6 [10],"8.88 upbm affinity estimate (log intensity, higher = more binding, comparable within an allelic series)"
same,binding signal,SIX6 [11],"8.87 upbm affinity estimate (log intensity, higher = more binding, comparable within an allelic series)"
same,binding signal,SIX6 [12],"8.97 upbm affinity estimate (log intensity, higher = more binding, comparable within an allelic series)"
same,binding signal,SIX6 [13],"8.85 upbm affinity estimate (log intensity, higher = more binding, comparable within an allelic series)"
same,binding signal,SIX6 [14],"8.87 upbm affinity estimate (log intensity, higher = more binding, comparable within an allelic series)"
same,binding signal,SIX6 [15],"8.78 upbm affinity estimate (log intensity, higher = more binding, comparable within an allelic series)"
same,binding signal,SIX6 [16],"8.96 upbm affinity estimate (log intensity, higher = more binding, comparable within an allelic series)"
same,binding signal,SIX6 [17],"8.93 upbm affinity estimate (log intensity, higher = more binding, comparable within an allelic series)"
same,binding signal,SIX6 [18],"8.87 upbm affinity estimate (log intensity, higher = more binding, comparable within an allelic series)"
same,binding signal,SIX6 [19],"8.91 upbm affinity estimate (log intensity, higher = more binding, comparable within an allelic series)"
ATTAATGC,binding signal,CRX,"11 upbm affinity estimate (log intensity, higher = more binding, comparable within an allelic series)"
